Laboratory results published in PubChem BioAssay.
Calls of active or inactive are those of the source. Unless noted, no rule for the calls is given here.

Columns and labels:
[1] = system: Wnt5a (protein binding on small-molecule microarray); assay: Wnt5a binders on small-molecule microarray, primary screen, biophysical, 635/667 nm fluorescence (AID 1142); conditions: 635 nm fluorescence, higher = more signal;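 also: fluorescence read at 667 nm with signal to noise per printed feature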
[2] = cell viability in Huh7 cells, primary screen, cytotoxicity control for HCV replication inhibitor project, CellTiter-Glo luminescence, basal, 48 h (AID 1143); conditions: Huh7 HCV replicon, higher = more signal, called active from +8 up or from −8 down;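 also: Huh7 hepatoma cells carrying a hepatitis C replication reporter with no stimulus; test concentration not given here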
[3] = P. aeruginosa biofilm formation inhibitors, primary screen, PAO1 strain, BacTiter-Glo luminescence, LB-PBS (AID 1144); conditions: 12 h, higher = more signal
[4] = CREB reporter modulators without forskolin, primary screen, cell-based, PC12, CRE-LacZ reporter, unstimulated (AID 1145); conditions: no forskolin, luminescence, 4.5 h, higher = more signal, called active from +8 up or from −8 down
[5] = CREB reporter modulators under forskolin, primary screen, cell-based, PC12, CRE-LacZ reporter, forskolin-stimulated (AID 1146); conditions: luminescence, 4.5 h, higher = more signal, called active from +8 up or from −8 down;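 also: PC12 cells with 6xCRE LacZ reporter stimulated by forskolin 10 µM; beta-galactosidase reporter signal reflecting CREB driven transcription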
[6] = target: Streptavidin (Streptomyces avidinii) (UniProt P22629); assay: streptavidin binders on small-molecule microarray, primary screen, artefact control for SMM compound annotation, biophysical, 635/667 nm fluorescence (AID 1147); conditions: streptavidin binding, higher = more signal;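 also: signal reflects streptavidin binding to arrayed compounds as a control protein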
Chain of Streptavidin (Streptomyces avidinii) (P22629 whole entry, looked up): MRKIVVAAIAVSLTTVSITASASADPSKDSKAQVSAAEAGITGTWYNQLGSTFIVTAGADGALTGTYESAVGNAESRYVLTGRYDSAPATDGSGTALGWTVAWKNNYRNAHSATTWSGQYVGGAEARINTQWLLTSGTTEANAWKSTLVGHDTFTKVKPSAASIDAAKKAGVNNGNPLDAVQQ

[7] = small-molecule binders of probe aInhba, primary screen, biochemical, small-molecule microarray, 635/667 nm fluorescence (AID 1148); conditions: higher = more signal;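 also: score merges 667nm spot fluorescence with signal-to-noise for antibody binding to printed compounds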
[8] = target: Torsin-1A (Homo sapiens) (UniProt O14656); assay: torsin A binders from cell lysate, primary screen, small-molecule microarray, wild-type, 635/667 nm (AID 1149); conditions: COS7 hTOR1A-WT lysate, 635 nm fluorescence, higher = more signal
Chain of Torsin-1A (Homo sapiens) (O14656 whole entry, looked up): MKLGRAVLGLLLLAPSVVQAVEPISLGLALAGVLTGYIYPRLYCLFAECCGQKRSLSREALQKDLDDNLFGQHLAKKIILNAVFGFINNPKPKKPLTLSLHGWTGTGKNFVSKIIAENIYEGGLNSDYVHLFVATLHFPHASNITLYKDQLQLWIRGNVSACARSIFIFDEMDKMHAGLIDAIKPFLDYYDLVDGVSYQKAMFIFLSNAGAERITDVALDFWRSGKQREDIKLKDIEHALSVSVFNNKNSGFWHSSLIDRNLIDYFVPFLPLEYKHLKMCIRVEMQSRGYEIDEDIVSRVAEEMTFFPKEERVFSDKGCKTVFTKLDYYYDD

[9] = target: Torsin-1A (Homo sapiens) (UniProt O14656); assay: small-molecule binders of mutant TOR1A in lysate, primary screen, cell lysate, small-molecule microarray, COS7 lysate, 635/667 nm fluorescence (AID 1150); conditions: COS7 hTOR1A mutant lysate, 635 nm fluorescence, higher = more signal;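 also: score pools 667 nm emission and signal to noise measuring lysate protein binding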
[10] = system: Sonic hedgehog protein (Shh); assay: small-molecule binders of Shh protein, primary screen, biochemical, small-molecule microarray, 635/667 nm fluorescence (AID 1151); conditions: small-molecule microarray binding, 635 nm fluorescence; higher = more signal;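 also: Shh protein binding to compounds spotted on small-molecule microarray slides; score combines spot fluorescence intensity with signal-to-noise across triplicate slides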

| Compound | composite z-score [1] | z-score [2] | z-score [3] | z-score [4] | z-score [5] | composite z-score [6] | composite z-score [7] | composite z-score [8] | composite z-score [9] | composite z-score [10] |
| --- | --- | --- | --- | --- | --- | --- | --- | --- | --- | --- |
| CO[C@@H]1COC(=O)[C@H](C)NC(=O)[C@@H](C)COC(=O)CCC[C@H]1C | -0.0361 | -0.639 (inactive) | 0.019 (inactive) | 0.085 (inactive) | 0.396 (inactive) | -0.185 | -0.128 | 0.738 | 0.462 | 1.24 |
| CC(C)C[C@@H]1NC(=O)[C@H]2C[C@@H](C(=O)O)[C@@H](c3ccc(O)cc3)N2C1=O | 0.0112 | -0.354 (inactive) | -0.1 (inactive) | 0.281 (inactive) | -0.627 (inactive) | 0.0925 | -0.0521 | 0.884 | 0.285 | 1.67 |
| COC(=O)[C@@H]1CC[C@H](C)[C@@H](c2ccc(C)cc2)N1C(=O)c1ccc(C=NOC(C)CN2CCCCc3nc(C)c(C)cc32)cc1 (stereo not given in full) | 0.595 | -3.62 (inactive) | -0.356 (inactive) | 1.81 (inactive) | 1 (inactive) | 0.48 | -0.0791 | -0.269 | -0.332 | 0.328 |
| COc1ccc(O[C@H]2C=C[C@@H](c3ccccc3)O[C@@H]2COC(=O)CCC(C)=NOC[C@@H](C)[C@H](OCc2ccccc2)C(C)C)cc1 | -0.348 | -1.55 (inactive) | -0.0552 (inactive) | -0.901 (inactive) | 0.468 (inactive) | -0.892 | -0.203 | -0.416 | -0.632 | -0.155 |
| CN(C)C(=O)[C@@]1(Cc2ccccc2)N=C(c2ccc(OCCCO)cc2)O[C@H]1c1ccccc1CN=[N+]=[N-] | 1.45 | -2.26 (inactive) | 0.456 (inactive) | 0.974 (inactive) | -0.55 (inactive) | 1.5 | 0.696 | 0.526 | 1.79 | -0.122 |
| C=CC[C@@H]1C=C[C@H](ON=Cc2ccc(C(=O)N3[C@H](c4ccc(C)cc4)[C@@H](C)CC[C@H]3C(=O)OC)cc2)[C@@H](CO)O1 | 0.14 | -1.33 (inactive) | 0.694 (inactive) | 3.89 (inactive) | 0.062 (inactive) | -0.161 | -0.0791 | -0.0434 | 0.0034 | 0.68 |
| O=C(NN=C1C[C@@H](O)[C@@H](O)[C@@H]2[C@@H]3C(=O)N(c4ccc(F)cc4F)C(=O)[C@@H]3CC[C@@H]12)OCc1ccccc1 | -0.132 | 0.375 (inactive) | 1.21 (inactive) | 0.16 (inactive) | 0.829 (inactive) | 0.98 | -0.128 | 0.871 | 0.464 | -0.33 |
| CC1CC/C=C\[C@H]2OC34C=CCN(C(C)C)C(=O)[C@H]3N(CCCO)C(=O)[C@@H]4C2C(=O)O1 (stereo not given in full) | -0.439 | -1.03 (inactive) | 1.15 (inactive) | 0.601 (inactive) | 0.371 (inactive) | -1.47 | 0.095 | 1.72 | -1.29 | 0.533 |
| COc1ccc(-c2ccc3c(n2)CCCN3CC(O)CN2CCCc3nc(C)c(C)cc32)cc1 (stereo not given) | 0.268 | -0.154 (inactive) | -0.0522 (inactive) | -0.0779 (inactive) | 0.536 (inactive) | 1.52 | 0.276 | 0.785 | 1.15 | 1.19 |
| C=CC[C@@H]1C=C[C@H](ON=C2c3cc(OC)ccc3O[C@H](c3cccc(OC)c3)[C@H]2O)[C@@H](CO)O1 | -0.0596 | -0.375 (inactive) | 0.0436 (inactive) | 5.59 (inactive) | 0.442 (inactive) | 0.0285 | -0.182 | -0.0807 | -0.129 | 0.723 |
| CCCC=C(CCC)[C@@H](NC(=O)c1ccc(-c2ccccc2)cc1)c1ccc(C(=O)OC)cc1 | -0.0745 | -0.116 (inactive) | 0.29 (inactive) | 0.576 (inactive) | 0.381 (inactive) | 1.09 | 0.0872 | -0.162 | 0.0735 | -0.809 |
| CCCNC(=O)[C@@H]1c2ccccc2C(=O)N(Cc2ccccc2Cl)[C@H]1c1ccc(CO)cc1 | 0.4 | -1.44 (inactive) | 0.378 (inactive) | -0.412 (inactive) | -0.366 (inactive) | 0.802 | 0.264 | 0.174 | 0.461 | 1.9 |
| COC(=O)[C@H]1COC(c2ccc(OCCCO)cc2)=N1 | -0.0323 | -0.597 (inactive) | -0.767 (inactive) | 0.0686 (inactive) | 0.697 (inactive) | -0.998 | -0.204 | 0.337 | 1.4 | -0.196 |
| COCCOC(=O)N1C(=O)[C@@]2(c3cc(C#Cc4ccc(OC)cc4)ccc31)[C@H](C(=O)N1CCN(c3ncccn3)CC1)[C@H]1C(=O)O[C@H](c3ccccc3)[C@H](c3ccccc3)N1[C@@H]2c1ccc(OCCO)cc1 | 0.044 | -0.151 (inactive) | -0.118 (inactive) | -0.606 (inactive) | -0.242 (inactive) | 0.531 | 0.397 | -0.0983 | 0.33 | 1 |
| Cc1cc2c(c(=O)o1)[C@H](O)[C@H]1O[C@H]1C2=O | -0.218 | -2.97 (inactive) | 1.6 (inactive) | -1.06 (inactive) | 2.18 (inactive) | 0.0061 | -0.209 | 0.284 | 0.46 | 1.5 |
| COCCOC(=O)N1C(=O)[C@@]2(c3ccccc31)[C@H](C(N)=O)[C@H]1C(=O)O[C@H](c3ccccc3)[C@H](c3ccccc3)N1[C@@H]2c1ccccc1OCCO | 0.491 | -4.01 (inactive) | 1.67 (inactive) | 0.362 (inactive) | 0.406 (inactive) | 0.662 | 0.126 | 0.918 | 0.815 | 1.19 |
| CCOC(=O)NN=C1C[C@@H](O)[C@@H](O)[C@@H]2[C@@H]3C(=O)N(C4CCCCC4)C(=O)[C@@H]3CC[C@H]12 | -0.064 | -0.779 (inactive) | 0.786 (inactive) | 0.341 (inactive) | 0.174 (inactive) | -0.0615 | -0.111 | 0.218 | 0.568 | 0.369 |
| CC(C)=CCCC(C)=CCON=C1[C@H]2CCn3c(=O)n(C)c(=O)n3[C@H]2[C@H](O)[C@@H]2O[C@H]12 | 0.287 | 0.583 (inactive) | 1.13 (inactive) | 0.519 (inactive) | -0.0697 (inactive) | 0.203 | -0.12 | 1.15 | 0.898 | 1.98 |
| CC(CCN1CCc2nc(-c3ccccc3)c(-c3ccccc3)cc2C1)=NOC[C@@H](C)[C@H](OCc1ccccc1)C(C)C | -0.492 | 0.232 (inactive) | -0.612 (inactive) | 2.07 (inactive) | -0.17 (inactive) | -0.717 | -0.261 | -2.11 | -1.21 | -0.819 |
| CN1C(=O)C2C=CC(C(O)C(c3ccccc3)c3ccccc3)N(NC(=O)OC(C)(C)C)C2C1=O (stereo not given) | 0.843 | -0.0027 (inactive) | 0.417 (inactive) | -0.136 (inactive) | 0.0964 (inactive) | 1.68 | 0.72 | -0.05 | 0.848 | -0.587 |
| CO[C@@H]1COC(=O)CC=C[C@@H](C)[C@H](OC)COC(=O)[C@H](COCc2ccccc2)NC(=O)CC=C[C@H]1C | -0.0092 | -0.069 (inactive) | 0.204 (inactive) | 0.0664 (inactive) | -0.707 (inactive) | -1.15 | -0.253 | 1.35 | 0.263 | 1.5 |
| CN1C(=O)C2C(C1=O)C1C=C(CCCO)C2C(c2ccc(CN3CCCC3)cc2)N1C (stereo not given) | -0.205 | -0.202 (inactive) | 0.675 (inactive) | -0.0743 (inactive) | -0.436 (inactive) | -0.383 | -0.157 | 0.33 | -0.287 | 0.207 |
| C=CCN1C(=O)[C@]2(O[C@H](CCn3cc(CCO)nn3)[C@@H]([Si](C)(C)c3ccc(OC)cc3)[C@@H]2C)c2cc(N3CCOC3=O)ccc21 | -0.246 | -4.23 (inactive) | -0.771 (inactive) | 7.08 (inactive) | 0.144 (inactive) | 1.32 | -0.253 | 0.419 | 0.855 | 0.6 |
| CC(=O)OC[C@H]1O[C@H](CCON=C(C)CCC(=O)OC[C@H]2O[C@H](C#Cc3ccccc3)C=C[C@@H]2Oc2ccc(C)cc2)C=C[C@@H]1OC(C)=O | 0.0159 | -0.474 (inactive) | 0.037 (inactive) | 0.894 (inactive) | 0.452 (inactive) | 0.238 | -0.231 | 0.595 | 0.139 | 0.688 |
| COC(=O)CC=C[C@H](C)[C@H](CO)NS(=O)(=O)c1ccc(C)cc1 | 0.378 | -1.27 (inactive) | -0.0262 (inactive) | -0.434 (inactive) | -0.692 (inactive) | 0.293 | -0.122 | 0.375 | 0.0191 | 0.82 |
| CC(CCC(=O)OC[C@H]1O[C@H](C#Cc2ccccc2)C=C[C@@H]1Oc1ccc(C)cc1)=NOC[C@@H](O)COCc1ccco1 | -1.52 | -0.204 (inactive) | -0.128 (inactive) | 3.74 (inactive) | 1.9 (inactive) | -1.78 | -0.446 | -6.37 | -5.2 | -2.43 |
| C=CCNC(=O)[C@H]1[C@@H]2C(=O)O[C@@H](c3ccccc3)[C@@H](c3ccccc3)N2[C@@H](c2ccc(O)cc2)[C@]12C(=O)N(C(=O)OCCOC)c1ccc(C#CC3=CCCCC3)cc12 | 0.411 | -3.95 (inactive) | 0.101 (inactive) | -0.878 (inactive) | -0.633 (inactive) | 0.841 | 0.935 | 0.757 | 1.14 | 1.45 |
| CCCCCN1CC=CC23O[C@@H]4C=CCOC(=O)[C@@H]4[C@H]2C(=O)N(C(CO)C(C)C)[C@@H]3C1=O (stereo not given in full) | -0.389 | -0.524 (inactive) | 0.921 (inactive) | -0.757 (inactive) | 0.371 (inactive) | -0.263 | 0.0013 | -1.34 | -1.38 | 0.298 |
| C#CCCCON=C1C[C@@H](O)[C@@H](O)[C@@H]2[C@@H]3C(=O)N([C@@H](C)c4ccccc4)C(=O)[C@@H]3CC[C@H]12 | -0.216 | -3.38 (inactive) | -0.0158 (inactive) | 2.61 (inactive) | -0.428 (inactive) | 0.029 | -0.128 | 0.258 | 0.126 | 0.552 |
